Assay results from the supplement of paper PMC8728848.
This excerpt belongs to a sample that is enriched for the strongest signals.

What was measured:
Test in all cases: glycan array binding signal (z-score within array); higher = stronger binding
Conditions in all cases: glycan notation: IUPAC condensed, linker removed
[1] = target: Gal(b1-4)GlcNAc(b1-3)Gal(b1-4)GlcNAc(b1-3)Gal(b1-4)GlcNAc(b1-2)Man(a1-3)[Gal(b1-4)GlcNAc(b1-3)Gal(b1-4)GlcNAc(b1-3)Gal(b1-4)GlcNAc(b1-2)Man(a1-6)]Man(b1-4)GlcNAc(b1-4)GlcNAc
Outline: (§1)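 Glycan array data came from 3228 arrays in the Consortium for Functional Glycomics database, and only arrays with an available protein sequence were kept. Glycan names were put into IUPAC-condensed notation, and columns mapping to the same glycan were averaged. The binding signal is a within-array Z-score, averaged across arrays of one protein sequence run at different concentrations or buffers and across linkers. A negative Z-score can be read as non-binding.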

[2] = target: Gal(b1-4)GlcNAc(b1-3)Gal(b1-4)GlcNAc(b1-3)Gal(b1-4)GlcNAc(b1-3)Gal(b1-4)GlcNAc(b1-2)Man(a1-3)[Gal(b1-4)GlcNAc(b1-3)Gal(b1-4)GlcNAc(b1-3)Gal(b1-4)GlcNAc(b1-3)Gal(b1-4)GlcNAc(b1-2)Man(a1-6)]Man(b1-4)GlcNAc(b1-4)[Fuc(a1-6)]GlcNAc
Outline: as §1

[3] = target: Gal(b1-4)GlcNAc(b1-3)Gal(b1-4)GlcNAc(b1-3)Gal(b1-4)GlcNAc(b1-3)Gal(b1-4)GlcNAc(b1-2)[Gal(b1-4)GlcNAc(b1-3)Gal(b1-4)GlcNAc(b1-3)Gal(b1-4)GlcNAc(b1-3)Gal(b1-4)GlcNAc(b1-6)]Man(a1-6)[Gal(b1-4)GlcNAc(b1-3)Gal(b1-4)GlcNAc(b1-3)Gal(b1-4)GlcNAc(b1-3)Gal(b1-4)GlcNAc(b1-2)Man(a1-3)]Man(b1-4)GlcNAc(b1-4)[Fuc(a1-6)]GlcNAc
Outline: as §1

[4] = target: Gal(b1-4)GlcNAc(b1-3)Gal(b1-4)GlcNAc(b1-3)Gal(b1-4)GlcNAc(b1-3)Gal(b1-4)GlcNAc(b1-3)Gal(b1-4)GlcNAc(b1-2)Man(a1-3)[Gal(b1-4)GlcNAc(b1-3)Gal(b1-4)GlcNAc(b1-3)Gal(b1-4)GlcNAc(b1-3)Gal(b1-4)GlcNAc(b1-3)Gal(b1-4)GlcNAc(b1-2)Man(a1-6)]Man(b1-4)GlcNAc(b1-4)GlcNAc
Outline: as §1

[5] = target: Gal(b1-4)GlcNAc(b1-3)Gal(b1-4)GlcNAc(b1-3)Gal(b1-4)GlcNAc(b1-3)Gal(b1-4)GlcNAc(b1-3)Gal(b1-4)GlcNAc(b1-2)Man(a1-3)[Gal(b1-4)GlcNAc(b1-3)Gal(b1-4)GlcNAc(b1-3)Gal(b1-4)GlcNAc(b1-3)Gal(b1-4)GlcNAc(b1-3)Gal(b1-4)GlcNAc(b1-2)Man(a1-6)]Man(b1-4)GlcNAc(b1-4)[Fuc(a1-6)]GlcNAc
Outline: as §1

[6] = target: Gal6S(b1-3)GlcNAc6S
Outline: as §1

[7] = target: GalNAc(b1-4)GlcNAc
Outline: as §1

[8] = target: GalNAc3S(b1-4)GlcNAc
Outline: as §1

[9] = target: GlcNAc(a1-3)Gal(b1-4)GlcNAc
Outline: as §1

[10] = target: GlcNAc(b1-3)Gal(b1-4)GlcNAc(b1-3)Gal(b1-4)GlcNAc(b1-3)Gal(b1-4)GlcNAc(b1-3)Gal(b1-4)GlcNAc(b1-2)Man(a1-3)[GlcNAc(b1-3)Gal(b1-4)GlcNAc(b1-3)Gal(b1-4)GlcNAc(b1-3)Gal(b1-4)GlcNAc(b1-3)Gal(b1-4)GlcNAc(b1-2)Man(a1-6)]Man(b1-4)GlcNAc(b1-4)[Fuc(a1-6)]GlcNAc
Outline: as §1

[11] = target: GlcNAc(b1-3)GalNAc
Outline: as §1

[12] = target: Man(a1-2)Man(a1-3)Man
Outline: as §1

[13] = target: Neu5Ac(a2-3)Gal
Outline: as §1

[14] = target: Neu5Ac(a2-3)Gal(b1-3)GalNAc
Outline: as §1

[15] = target: Neu5Ac(a2-3)Gal(b1-3)GlcNAc(b1-3)Gal(b1-4)GlcNAc
Outline: as §1

[16] = target: Neu5Ac(a2-3)Gal(b1-3)[Neu5Ac(a2-6)]GlcNAc(b1-3)[Fuc(a1-3)[Gal(b1-4)]GlcNAc(b1-6)]Gal(b1-4)Glc
Outline: as §1

[17] = target: Neu5Ac(a2-3)Gal(b1-4)GlcNAc(b1-3)Gal(b1-4)GlcNAc(b1-3)Gal(b1-4)GlcNAc(b1-2)Man(a1-3)[Neu5Ac(a2-3)Gal(b1-4)GlcNAc(b1-3)Gal(b1-4)GlcNAc(b1-3)Gal(b1-4)GlcNAc(b1-2)Man(a1-6)]GalNAc
Outline: as §1

[18] = target: Neu5Ac(a2-3)Gal(b1-4)[Fuc(a1-3)]GlcNAc(b1-3)GalNAc
Outline: as §1

[19] = target: Neu5Ac(a2-3)Gal6S(b1-4)[Fuc(a1-3)]GlcNAc
Outline: as §1

[20] = target: Neu5Ac(a2-6)Gal(b1-3)GlcNAc(b1-3)[Gal(b1-4)GlcNAc(b1-6)]Gal(b1-4)Glc
Outline: as §1

[21] = target: Neu5Ac(a2-6)Gal(b1-4)GlcNAc(b1-2)Man(a1-6)[GlcNAc(b1-2)Man(a1-3)]Man(b1-4)GlcNAc(b1-4)GlcNAc
Outline: as §1

[22] = target: Neu5Ac(a2-6)Gal(b1-4)GlcNAc(b1-3)Gal(b1-4)[Fuc(a1-3)]GlcNAc(b1-3)Gal(b1-4)[Fuc(a1-3)]GlcNAc
Outline: as §1

[23] = target: Neu5Ac(a2-8)Neu5Ac
Outline: as §1

[24] = target: Neu5Gc(a2-3)Gal(b1-3)[Fuc(a1-4)]GlcNAc
Outline: as §1

[25] = target: Neu5Gc(a2-3)Gal(b1-4)GlcNAc(b1-3)Gal(b1-4)GlcNAc(b1-2)Man(a1-3)[Neu5Gc(a2-3)Gal(b1-4)GlcNAc(b1-3)Gal(b1-4)GlcNAc(b1-2)Man(a1-6)]Man(b1-4)GlcNAc(b1-4)GlcNAc
Outline: as §1

B1: GS7807H-bfa-490-18-490 (Bacteroides fragilis) (protein)
chain: GNLEEMNIDPDNATQTHPKLLLTQICMNAFKRGTDGMYATKKVIQADGESADQYYKWTRGSFGYYDNLRNVQKMGEEAERVNAPVYTALTKFFRAYYFYELTLRFGDIPYSQALKGEKEEIYTPEYDAQEDVFAGILQELREADEILANDASVIDGDIIYNGNSTQWRKLINSFRLKVLMTLSNHTTVGNINIASEFKNIATNSPLMNSLADNGQLVYLDQQGNRYPQFNAQWSGYYMDDTFIQRMRERRDPRLFIFSAQTNKGKTEGKPIDDFSSYEGGDPAAPYSDAIIKVSEGTISPINDRFRTDPIVEPTMLMGYAELQQILAEAVVRGWISGNAQTYYEKGIRASFSFYETHAKDYAGYLNENAVAQYLKEPLVDFTQASGTEEQIERIIMQKYLVTFYQGNWDSFYEQLRTGYPDFRRPAGTEIPKRWMYPQGEYDNNGTNVETAITRQFGAGNDKINQATWWQKKS
Q: Which results are given for B1?
A: glycan array binding signal (z-score) [1]: 2.19; glycan array binding signal (z-score) [2]: 2.51; glycan array binding signal (z-score) [3]: 2.08; glycan array binding signal (z-score) [4]: 1.71; glycan array binding signal (z-score) [5]: 2.17; glycan array binding signal (z-score) [6]: 1.52; glycan array binding signal (z-score) [7]: 0.462; glycan array binding signal (z-score) [8]: -0.743; glycan array binding signal (z-score) [9]: -0.677; glycan array binding signal (z-score) [10]: 4.28; glycan array binding signal (z-score) [11]: -0.454; glycan array binding signal (z-score) [12]: 0.369; glycan array binding signal (z-score) [13]: -0.022; glycan array binding signal (z-score) [14]: -0.368; glycan array binding signal (z-score) [15]: -0.526; glycan array binding signal (z-score) [16]: -0.176; glycan array binding signal (z-score) [17]: 9.02; glycan array binding signal (z-score) [18]: 5.66; glycan array binding signal (z-score) [19]: -0.29; glycan array binding signal (z-score) [20]: 0.078; glycan array binding signal (z-score) [21]: -0.141; glycan array binding signal (z-score) [22]: -0.32; glycan array binding signal (z-score) [23]: -0.459; glycan array binding signal (z-score) [24]: -0.469; glycan array binding signal (z-score) [25]: -0.11
